Experimental data reported in PubChem BioAssay (NCI).
About 83,000 compounds went through this panel and 20% of them were active in at least one assay; those are over-represented in the sample as a whole.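 Values shown are percent growth following 48 h exposure of cells in 96-well plates to a single concentration of compound; below 10 was considered active.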 Values without a mark were called inactive. Calls of active or inactive are those of the source.

How the values were obtained:
Test in all cases: NCI-60 one-dose screen, 48 h (100 = growth as untreated, 0 = no growth, -100 = all killed)
Conditions in all cases: 10 µM unless noted
[1] = tested on: SK-MEL-2 melanoma
[2] = tested on: EKVX NSCLC
[3] = tested on: SN12C renal
[4] = tested on: UO-31 renal
[5] = tested on: TK-10 renal
[6] = tested on: ACHN renal
[7] = tested on: CAKI-1 renal
[8] = tested on: A498 renal
[9] = tested on: CCRF-CEM leukemia
[10] = tested on: MOLT-4 leukemia

Structure (SMILES)	growth [1]	growth [2]	growth [3]	growth [4]	growth [5]	growth [6]	growth [7]	growth [8]	growth [9]	growth [10]
CC(=O)Nc1ccccc1-c1nc2ccccc2s1	104%	96.1%	92.5%	89.1%	97.7%	102%	95.4%	84.4%	98.4%	104%
COc1cc(NC(=O)Nc2cccc(-c3cc(=O)c4c(OC)c(OC)c(OC)cc4o3)c2)cc(OC)c1OC	49.3%	62.2%	38.5%	24.7%	64.9%	56.1%	35.4%	19.1%	35.4%	32.1%
CCOC(=O)c1c(NC(=O)c2cccc(C(F)(F)F)c2)sc2c3c(ccc12)OCN(C)C3	98.8%	36.9%	-66.2% (active)	31.8%	126%	-91.9% (active)	44.8%	84.3%	-39.5% (active)	-48.5% (active)
Cn1cc(-c2nnc(N)nc2-c2c[nH]c3ccc(Br)cc23)c2cc(Br)ccc21	110%	103%	110%	84.2%	78.7%	94.7%	85.9%	93.6%	108%	107%
Cc1ccc(C(=O)Nc2ccc(CNCCN3CCOCC3)c(C(F)(F)F)c2)cc1C#Cc1cnc2cccnn12	-7.32% (active)	41.2%	26.5%	19%	51.4%	22.8%	17.2%	-1.13% (active)	10.1%	4.38% (active)
O=C(N/N=C\c1ccc(F)cc1)c1ccc2nc(-c3ccc(Br)cc3)[nH]c2c1	83.2%	53.1%	29.4%	55.4%	42.4%	12%	43%	80.8%	53.6%	31.7%
Oc1[nH]c2ccc(Cl)cc2c1N=Nc1nc(N=Nc2c(O)[nH]c3ccc(Cl)cc23)nc(N2CCOCC2)n1	65.3%	85.2%	43.9%	78.7%	118%	74.5%	72%	21.6%	20.3%	62.5%
O=C1c2ccccc2C23C(=C(c4cncnc4)c4ccccc42)CCCN13 (centres undefined)	106%	100%	96.4%	85.6%	97%	99.2%	78.5%	96.4%	102%	107%
CC(=O)OC[C@@]12Oc3c(cccc3-c3ccc(O)c4c3O[C@]3(COC(C)=O)C(=C4O)C(=O)C[C@H](C)[C@@H]3OC(C)=O)C(O)=C1C(=O)C[C@H](C)[C@@H]2OC(C)=O	-20.4% (active)	16.4%	7.7% (active)	9.35% (active)	9.84% (active)	7.48% (active)	0.254% (active)	1.51% (active)	14.3%	4.81% (active)
CC(C)C(/C=C/c1[nH]ncc1-c1cc(Cl)ccc1O)N1CCOCC1 (centres undefined)	91.3%	95.9%	97.7%	70%	119%	92.8%	69.7%	81.7%	97.7%	86%
CCCC[n+]1ccc(SCC(=O)n2ccc3ccccc32)c2ccccc21	99.9%	88.1%	96.5%	76.5%	141%	104%	81.9%	111%	87.3%	83.1%
NNc1nnc2nc(Nc3ccccc3)nc(Nc3ccc(S(N)(=O)=O)cc3)n12	111%	99.4%	98.8%	82.2%	106%	106%	94.5%	102%	92.5%	105%
CN1CCN(c2ccc(Nc3nc(NCCNS(=O)(=O)c4ccc5ccccc5c4)c4sccc4n3)cc2)CC1	103%	86.2%	79.6%	68.9%	127%	86.8%	69.5%	86.9%	41.9%	41.6%
COC(=O)c1cccc(NC2=CC(=O)C(C)=C(C)C2=O)c1	101%	100%	93.3%	94.5%	133%	100%	86.5%	78.7%	52.8%	40%
N/C(=N\C(N)=N\c1nc2ccccc2s1)c1ccc(Cl)cc1	96.8%	59.8%	61.1%	73.1%	132%	62.1%	65.1%	74.7%	57.9%	74%
COc1ccc(-c2cnc(NC(=O)CCCCCCNC(=O)C(O)(O)C(F)(F)F)s2)cc1	-27.3% (active)	19.6%	3.72% (active)	-27.4% (active)	-20.1% (active)	-29.5% (active)	-39.9% (active)	-44.2% (active)	18.7%	6.5% (active)
COC(=O)c1cccc(NC2=C(Cl)C(=O)c3nc(C)ccc3C2=O)c1	101%	54.3%	93.1%	48.5%	128%	0.427% (active)	103%	71%	5.63% (active)	19.7%
CC(C)Sc1nc(-c2ccccc2)c(C#N)c(N2CCOCC2)n1	128%	69.8%	28.1%	17.9%	106%	-6.39% (active)	52.1%	65.6%	75.3%	93.5%
O=C(CCCCCCN1CC(=O)N2[C@@H](c3ccccc3Br)c3[nH]c4ccccc4c3C[C@H]2C1=O)NO	39.3%	62.5%	66.3%	58.4%	28.7%	70.2%	42.2%	74.7%	17.7%	6.43% (active)
CC(=O)OC[C@]12CC[C@@H](C(=O)/C=C/c3cccnc3)[C@@H]1[C@H]1CC[C@@H]3[C@@]4(C)CC[C@H](OC(C)=O)C(C)(C)[C@@H]4CC[C@@]3(C)[C@]1(C)CC2	-35.9% (active)	21.8%	19%	12.1%	38.5%	-55.5% (active)	12.2%	-47.7% (active)	2.41% (active)	-5.14% (active)
N#Cc1c(-c2cccs2)c(C#N)c(=O)n(Cc2nc3ccccc3[nH]2)c1N	92.6%	90.9%	91.8%	60%	152%	96.8%	80.7%	118%	101%	102%
CCc1cccc2c3c(sc12)C(c1ccc(F)cc1)C(C#N)=C(/N=C/c1ccc(Cl)cc1)O3 (centres undefined)	-7.31% (active)	47.8%	32.4%	39.2%	93.5%	32.3%	41.5%	-10.4% (active)	20.7%	25.4%

Structure (SMILES)	growth [1]	growth [2]	growth [3]	growth [4]	growth [5]	growth [6]	growth [7]	growth [8]	growth [9]	growth [10]
Cc1[nH]c(C(=O)Nc2ccccc2OCc2cccc(C(=O)NCCN)c2)cc1Cl	92.8%	105%	93.9%	92.2%	98.9%	95.1%	90.2%	68.3%	27.4%	68.6%
CC(C)(C)Nc1nc2c(OCCc3ccccc3)cccn2c1-c1ccc([N+](=O)[O-])cc1	60.5%	41.8%	75.5%	31.6%	66.5%	54.4%	43.3%	97.7%	53.7%	18.1%
CN1CCN(CCCCCC(=O)Nc2nc(-c3cccc(NS(=O)(=O)c4cccc5c(N(C)C)cccc45)c3)cs2)CC1	102%	74.7%	70.6%	75.1%	119%	88.4%	74.3%	88.6%	59.8%	39.5%
O=c1c2cc(-c3ccc(F)cc3F)ccc2n(O)c(=O)n1-c1cccc(C(F)(F)F)c1	-34.3% (active)	4.46% (active)	0.105% (active)	8% (active)	1.66% (active)	0.899% (active)	-16.4% (active)	-22.4% (active)	15.2%	0.581% (active)
NCCNC(=O)c1cccc(COc2ccccc2NC(=O)c2cc(Br)c(Br)[nH]2)c1	101%	89.9%	92.6%	90%	89%	101%	90.1%	81.1%	17.9%	68.7%
CN1CCN(CC#CCn2c3c(c4ccccc42)C[C@]2(C)[C@H]4CC=C5[C@@H]6CC(C)(C)CC[C@]6(C(=O)N6CCOCC6)CC[C@@]5(C)[C@]4(C)CC[C@H]2C3(C)C)CC1	119%	75.2%	81.1%	56.5%	135%	93%	64.5%	92.4%	35%	33.9%
COC(=O)CNC(=O)c1cccc(-c2cc(=O)c3c(OC)c(OC)c(OC)cc3o2)c1	105%	102%	104%	86.1%	109%	98.9%	102%	90.8%	91.3%	99.5%
CCC(=C(c1ccc(OCCN2CCCCCC2)cc1)c1ccc(OCCN2CCCCCC2)cc1)c1ccc(Cl)cc1	-29.9% (active)	54.5%	48.3%	13.6%	114%	26.2%	44.3%	84.4%	3.5% (active)	4.03% (active)
O=C(CSc1nnc(-c2ccc(Cl)cc2)n1-c1ccccc1)Nc1ccc(Cl)cc1	87.3%	49.7%	16.3%	12%	-6.39% (active)	-2.97% (active)	50.9%	41.4%	53.9%	84.6%
COc1cc(C(C)=C(c2ccc(OCCN(C)C)cc2)c2ccc(OCCN(C)C)cc2)ccc1F	109%	96.1%	101%	95.5%	97.8%	105%	101%	108%	111%	108%
O=C1C(N2CCN(c3ccccc3)CC2)=C(Cl)C(=O)c2ncccc21	97.1%	101%	58.2%	14.9%	123%	-3.31% (active)	39.9%	104%	6.08% (active)	9.67% (active)
CC(=C(c1ccc(OCCCN(C)C)cc1)c1ccc(OCCCN(C)C)cc1)c1ccc(Cl)cc1	99.3%	94.7%	85.5%	88.5%	96.5%	92.6%	92.6%	79.2%	66.8%	65.3%
CCS(=O)(=O)Nc1ccc(C(=O)CC2(O)C(=O)Nc3ccccc32)cc1 (centres undefined)	113%	91.8%	97.4%	67.7%	122%	95.3%	82.6%	103%	99.7%	102%
O=C1Nc2cc(Cl)ccc2/C1=C\c1ccc(OCc2ccccc2)cc1	111%	100%	96%	76.2%	154%	94.8%	89.3%	93%	102%	99.1%
CC(=O)/C(N=Nc1ccc2oc(=O)ccc2c1)=C(\C)O	0.338% (active)	30.8%	35.6%	15.4%	23.8%	18.2%	33.3%	29.8%	13.1%	16.4%
COc1cc(-c2nc(-c3ccccc3)[nH]c2-c2ccnc(NCCCNS(=O)(=O)c3cccc(F)c3)n2)ccc1F	105%	80.8%	93.8%	89.2%	137%	88.7%	106%	68.9%	66%	54.4%
O=C(Nc1cc(C(F)(F)F)cc(C(F)(F)F)c1)Nc1ccc2oc(=O)ccc2c1	-18.5% (active)	9.09% (active)	-7.21% (active)	1.64% (active)	16.1%	-3.53% (active)	1.47% (active)	-1.96% (active)	17.5%	19.7%
COc1cc2oc(-c3cccc(NC(=O)c4cccc([N+](=O)[O-])c4)c3)cc(=O)c2c(OC)c1OC	91.5%	63.9%	40.2%	37.8%	92.7%	30.3%	49.7%	72.9%	59.7%	54%
CC(=O)C1=C(C)NC(NNc2ccccc2)=NC1c1ccc([N+](=O)[O-])cc1 (centres undefined)	102%	80%	98.8%	73.3%	109%	76%	43.3%	91.9%	89.7%	82.6%
CCCCCCN1C=C/C(=C\C(=O)n2ccc3ccccc32)c2ccccc21	76%	36.3%	67.6%	52%	114%	66.3%	61%	97.5%	54.8%	62%
CCOC(=O)Nc1ccc2c(ccn2C(=O)c2cccc(F)c2)c1	32%	44.1%	48.7%	49.9%	59.9%	53.4%	45.1%	-6.19% (active)	16.7%	30.2%
CCOC(=O)c1cccnc1Nc1ccc(NC(=O)Nc2ccc(Cl)c(C(F)(F)F)c2)cc1	37.2%	40.6%	51.3%	34.1%	40.3%	35.3%	22.6%	41.3%		24.9%
